Compound activity deposited in PubChem by Broad Institute.
Hits are enriched below; roughly 3% of the tested compounds scored in any of these assays.
Wnt act: Wnt/beta-catenin pathway activators, primary screen, cell-based, plate reader, single point | Wnt/beta-catenin reporter cell assay, activator | activation, % at 9.35 µM | actives 1.2% (n = 300,000); in the data active means activation above about 30%, passing the limit was not always enough; inconclusive means no clear call, values can overlap the other calls
esBAF inh: Bmi1 luciferase reporter increase in mESCs, primary screen, esBAF inhibitor project, mouse ES cells, Bmi1 luciferase knock-in, single point. 24 h; 100% = twice the neutral-well signal. reporter increase, % at 12.5 µM. actives 2% (n = 350,000). AID 602393, 2012; in the data active means activation above about 40%; inconclusive means no clear call, values can overlap the other calls;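 further: a rise in the Bmi1 reporter signal indicates esBAF inhibition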
MITF act: activators of MITF-driven TRPM1 promoter reporter, primary screen, cell-based, SK-MEL-5, luciferase, single point; activation, % at 12.5 µM; AID 588334, 2011; actives 0.75% (n = 300,000); SK-MEL-5 TRPM1-promoter luciferase, 24 h; % of positive control, neutral wells = 0;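 active means mean activation of at least 80% with every replicate also reaching 80%; inconclusive means mean reaches 80% but some replicate falls short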
C2C12 statin: suppressors of statin myotoxicity in C2C12 myotubes, primary screen, cell-based, single point, plate reader. C2C12 myotubes + simvastatin, ATP luminescence, 48 h; scaled: DMSO 0, geranylgeraniol control 100. rescue of ATP level, % at 7.49 µM. actives 0.78% (n = 330,000). AID 602340, 2012;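 active means mean ATP rescue above about 67%, or every replicate alone reaching that limit, limit read from the data, passing the limit was not always enough; inconclusive means no clear call, values can overlap the other calls; inactive means mean under the limit and some replicate under it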;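 further: myotubes were challenged with 10 µM simvastatin during compound exposure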
A number is an active result; - = inactive; ? = inconclusive; . = no result shown.

SMILES	Wnt act	esBAF inh	MITF act	C2C12 statin
Cc1ccc(C)c(NC(=O)C2CC3c4ccccc4C2c2ccccc23)c1 (centres undefined)	.	-	-	129.7
CCCCOC(=O)c1ccc(NC(=O)c2cnccn2)cc1	.	-	-	-
Fc1cccc(Cl)c1Cc1noc(/C=C/c2ccccc2)n1	-	43	-	-
Cc1cc2ncc(-c3ccc(Cl)cc3)c(N)n2n1	-	62.0	?	-
O=C(C=Cc1ccc2c(c1)OCO2)C=Cc1ccc2c(c1)OCO2	-	.	.	.
CCOc1ccc(OCCN2C(=O)c3ccccc3C2=O)cc1	-	63	-	-
CN(C(=O)n1cnc2ccccc21)c1ccccc1	-	.	-	.
O=S(=O)(CCc1nc2ccccc2s1)c1ccc(Cl)cc1	-	-	-	-
COCC(=O)N1[C@H](CO)[C@H]2c3ccccc3N(C(=O)Nc3cc(F)ccc3F)C[C@H]21	.	-	.	-
COc1ccc(OC)c(S(=O)(=O)N2CCC(C(=O)Nc3ccccc3)CC2)c1	-	-	-	91.4
CCOC(=O)c1nn(-c2ccc(C)cc2)cc1O	.	-	-	-
COc1ccc(S(=O)(=O)N(C)C[C@H]2OCCCC[C@H](C)Oc3ccc(NS(=O)(=O)c4cccs4)cc3C(=O)N([C@@H](C)CO)C[C@H]2C)cc1	.	-	.	.
Cn1ncc2cc(NC(=S)NC(=O)c3ccccc3)ccc21	.	47.5	-	-
O=C(Nc1cc(F)c(Br)cc1F)c1ccc(Cl)cc1	49	.	-	.
CC(C)NC(=O)Nc1ccc2c(c1)C(=O)N([C@H](C)CO)C[C@H](C)[C@H](CN(C)S(=O)(=O)c1ccc(Cl)cc1)O2	.	-	.	-
Cc1nn(C)cc1/C=N/NC(=S)Nc1ccccc1	40	69	.	-
C[C@@H]1CN([C@H](C)CO)C(=O)Cc2cc(NC(=O)c3ccncc3)ccc2O[C@@H]1CN(C)S(=O)(=O)c1cccs1	.	-	.	-
CCCN1[C@@H]2c3ccc(-c4ccccc4)c(=O)n3C[C@H]1[C@H](CO)[C@H]2C(=O)NCCCN1CCOCC1	.	-	.	-
O=C(Nc1ccc2c(c1)OCO2)Nc1ccccn1	55	.	-	.
Cc1noc(C)c1NC(=O)N(C)C[C@@H]1Oc2ccc(NS(=O)(=O)c3c(C)noc3C)cc2CC(=O)N([C@@H](C)CO)C[C@H]1C	.	-	.	-
CC(C)NC(=O)N[C@H]1CC[C@H](CC(=O)NC2Cc3ccccc3C2)O[C@@H]1CO	.	-	.	-
COc1ccc(C)cc1Nc1nc(N)c2ccccc2n1	-	-	.	-
Clc1ccc(OCc2nnc(-c3ccccc3Br)o2)c(Cl)c1	-	79	106	-
CCC(C)CCN1C(N(C)C)=NC[C@@H]1C (some centres undefined)	-	-	-	149
O=C(/C=C/Nc1ccc([N+](=O)[O-])cc1Br)c1cccc2ccccc12	48	.	115	.
SMILES	Wnt act	esBAF inh	MITF act	C2C12 statin
COc1ccc([C@H]2CC(=O)C=C(c3cccc(C#N)c3)C2)cc1	-	45	-	-
O=C(Nc1nccs1)c1ccc(-c2ccc(Cl)cc2)o1	52.2	.	108.9	.
C[C@@H]1CN([C@@H](C)CO)C(=O)c2cccc(NS(=O)(=O)c3ccccc3)c2O[C@@H]1CN(C)C	.	-	.	-
O=C(c1ccccc1)N1C[C@H]2[C@@H](c3ccccc31)[C@H](CO)N2Cc1cc(F)ccc1F	.	-	.	-
COc1ccc(NC(=O)c2cnc3sccn3c2=O)cc1	41.9	.	-	.
O=C(NCc1nnc(SCC(=O)N2CCN(c3ccccc3)CC2)o1)c1ccco1	.	-	-	93.4
CC(C)NC(=O)N(C)C[C@@H]1Oc2ccc(N(C)C)cc2CC(=O)N([C@@H](C)CO)C[C@H]1C	.	-	.	-
COc1ccc(C(=O)Nc2cccc(OC)c2)cc1	-	-	-	-
CCCC(=O)Nc1ccc2c(c1)OC[C@H](C)N(Cc1ccccn1)C[C@@H](C)[C@@H](OC)CN(C)C2=O	.	-	.	-
CN1C(=O)c2cc(NS(=O)(=O)c3ccccc3Cl)ccc2OC[C@@H]2O[C@H](CC(=O)O)CC[C@H]21	.	-	.	-
Cc1cccc(NC(=O)c2cccc(NS(=O)(=O)c3ccc(Cl)cc3)c2)c1	-	-	-	105
O=C(CSc1ncccn1)N1CCCc2ccccc21	-	.	-	.
C[C@@H]1CCCCO[C@@H](CN(C)C(=O)Nc2cccc3ccccc23)[C@H](C)CN([C@H](C)CO)C(=O)c2cc(NS(=O)(=O)c3ccc(Cl)cc3)ccc2O1	.	-	.	86.7
Cc1ccc(NC(=O)Nc2ccc3c(c2)CCC3)cc1	-	.	?	.
CC(C)C[C@@H](CO)N(Cc1ccccc1)S(=O)(=O)N(Cc1ccccc1)[C@H](CO)CC(C)C	.	-	-	126
Cc1ccc(S(=O)(=O)Nc2cccc3c2O[C@H](CN(C)C(=O)Nc2ccc(F)cc2)[C@@H](C)CN([C@@H](C)CO)C3=O)cc1	.	-	.	-
COc1ccc(C(=O)O/N=C(\N)c2ccc(Br)cc2)cc1	34.5	58.7	-	-
COC(=O)CCCNC(=O)c1ccc2nc(Cc3ccc(OC)cc3)oc2c1	-	-	-	-
Cc1ccc2nc(N/C(=N/S(=O)(=O)c3ccc(F)cc3)c3ccccc3)sc2c1	-	.	-	.
O=c1c(O)c(-c2ccc3c(c2)OCO3)oc2ccccc12	.	55	-	-
CO[C@@H]1CN(C)C(=O)c2cc(NC(=O)Nc3ccccc3)ccc2OC[C@H](C)N(C(=O)Nc2c(C)noc2C)C[C@@H]1C	.	-	.	-
CC(=O)c1ccc(OCc2cc(C(=O)N3CC[C@@H]4CCCC[C@H]4C3)no2)cc1	37	69	-	-
C[C@H]1CN([C@@H](C)CO)C(=O)Cc2cc(NC(=O)Nc3ccc(C(F)(F)F)cc3)ccc2O[C@@H]1CN(C)C(=O)Nc1ccc(F)cc1	.	-	.	-
Oc1[nH]c2ccccc2c1C=Nc1ccccc1	45	?	?	-
c1ccc2nc(-c3nccs3)ccc2c1	-	.	90.8	.
SMILES	Wnt act	esBAF inh	MITF act	C2C12 statin
O=C(c1ccccc1)c1nc[nH]c1C(=O)Nc1ccccn1	.	-	-	120.1
COc1ccc2c(c1)C(=O)c1ccccc1CO2	.	.	-	.
CC(C)(C)n1nnnc1C(c1cccs1)N(Cc1ccccc1)Cc1cccnc1 (centres undefined)	.	-	-	124
CCN(CC)C(=O)CSc1nc2ccc(NC(=O)CSc3nccn3C)cc2s1	-	78	-	-
C[C@@H]1CN([C@@H](C)CO)C(=O)c2cc(NS(=O)(=O)c3ccc(Cl)cc3)ccc2O[C@@H](C)CCCCO[C@@H]1CN(C)C(=O)Nc1cccc2ccccc12	.	-	.	142.0
COc1cccc(/C=C/c2nc3c(cnn3-c3ccccc3)c(=O)[nH]2)c1	-	.	-	.
CC(C)C#Cc1cnc2c(c1)C(=O)N([C@H](C)CO)C[C@@H](C)[C@@H](CN(C)C(=O)Nc1ccccc1F)O2	.	-	.	-
N#Cc1ccccc1CSc1nc(N2CCCCC2)nc(N2CCCCC2)n1	-	-	.	117
O=c1[nH]c(=O)c2[nH]c(=O)n(-c3ccccc3)c2[nH]1	-	-	-	-
COc1ccc(C(=O)C(=NN)c2ccccc2)cc1	-	45	.	-
CCCC(=O)Nc1cccc(NC(=O)c2ccc3c(c2)OCCO3)c1	-	43	-	-
Cc1c(C(=O)NCc2cccnc2)sc2nc(-c3ccc(F)cc3)cn12	-	66	.	-
Fc1ccc(Nc2nc(-c3ccncc3)cs2)cc1	-	.	84.1	.
